# Records with an inconclusive call do not appear. The source holds several records for some structures; these can differ, active in one and inactive in another. Calls of active or inactive are those of the source. Rule for the calls, unless noted: active = hit-call score of the fitted dose curve at least 0.9, where 1 is the maximum; inconclusive = response in the unintended direction; inactive = score below 0.9.
# Columns and labels:
# [1] = ATG_TAL_CIS: Attagene CIS-FACTORIAL HepG2 Assay for human TAL Basal Promoter (AID 2282966; active = hit-call score of the fitted dose curve at least 0.9, where 1 is the maximum; inactive = score below 0.9;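 note: background control endpoint measuring basal TAL promoter reporter mRNA not a specific factor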); conditions: HepG2 Attagene cis-factorial TAL promoter reporter; actives raise or lower the signal
# Summary of the method: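 Steps: transfect HepG2 with multiple reporter transcription units; dose 24 h; isolate RNA, reverse-transcribe, PCR-amplify, label with 6-FAM, digest with HpaI; resolve by capillary electrophoresis. Bidirectional fitting against DMSO baseline.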
# [2] = ATG_TGFb_CIS: Attagene CIS-FACTORIAL HepG2 Assay for human Transforming Growth Factor (TGF) (AID 2282967; active = hit-call score of the fitted dose curve at least 0.9, where 1 is the maximum; inactive = score below 0.9); conditions: HepG2 Attagene CIS TGFb reporter, mRNA transcription; actives raise or lower the signal
# Summary of the method: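 Endogenous TGFB1-linked transcription factor activity read as reporter mRNA via RT-PCR and capillary electrophoresis, 24 h after dosing transiently transfected HepG2 cells. Gain or loss of signal fitted relative to DMSO.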
# [3] = ATG_VDRE_CIS: Attagene CIS-FACTORIAL HepG2 Assay for human Vitamin D Receptor Element (VDRE) (AID 2282968; active = hit-call score of the fitted dose curve at least 0.9, where 1 is the maximum; inactive = score below 0.9); conditions: HepG2 VDRE cis-reporter transcription, actives raise or lower the signal
# Summary of the method: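 Reporter mRNA induction, quantified by capillary electrophoresis of fluorescently labelled RT-PCR products, was read 24 h after dosing HepG2 cells carrying transiently transfected cis-regulated reporter units; gain or loss relative to DMSO.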
# [4] = target: X-box-binding protein 1 (Homo sapiens) (UniProt P17861); test: ATG_Xbp1_CIS: Attagene CIS-FACTORIAL HepG2 Assay for human X-box Binding Protein 1 (XBP1) (AID 2282972; active = hit-call score of the fitted dose curve at least 0.9, where 1 is the maximum; inactive = score below 0.9); conditions: HepG2 XBP1 cis-element reporter, Attagene multiplex; actives raise or lower the signal
# X-box-binding protein 1 (Homo sapiens), sequence (P17861 whole entry, looked up): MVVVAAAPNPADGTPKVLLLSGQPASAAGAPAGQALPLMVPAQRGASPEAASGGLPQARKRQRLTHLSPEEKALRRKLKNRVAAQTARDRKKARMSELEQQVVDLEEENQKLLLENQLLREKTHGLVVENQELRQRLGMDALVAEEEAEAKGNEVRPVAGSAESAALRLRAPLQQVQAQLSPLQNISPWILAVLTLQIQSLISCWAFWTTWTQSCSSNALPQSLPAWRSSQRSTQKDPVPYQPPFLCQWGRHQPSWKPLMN
# Summary of the method: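 HepG2 cells transiently transfected with cis-regulated multiple reporter transcription units; endogenous transcription factor activity measured 24 hours after chemical dosing. Reporter mRNA quantified by RT-PCR, 6-FAM primer extension, HpaI digestion and capillary electrophoresis; bidirectional fitting versus DMSO.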
# [5] = ATG_M_19_TRANS: Attagene TRANS-FACTORIAL HepG2 Assay for M19 Transcription Factor (Internal Marker) (AID 2282974); conditions: HepG2 Attagene TRANS-FACTORIAL M19 internal marker reporter
# Summary of the method: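 Multiplexed TRANS format: HepG2 liver cells bearing transient GAL4-UAS reporter units, chemical treatment 24 h, reporter transcripts quantified by RT-PCR plus capillary electrophoresis. DMSO defines baseline.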
# [6] = ATG_GAL4_TRANS: Attagene TRANS-FACTORIAL HepG2 Assay for GAL4 (Internal Marker) (AID 2282976); conditions: HepG2 Attagene TRANS GAL4 internal marker reporter
# Summary of the method: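 Liver HepG2 line bearing multiplexed GAL4-UAS reporter constructs; 24 h chemical treatment. Transcripts were quantified as fluorescent fragments on capillary electrophoresis after RT-PCR and HpaI cut, with activity fitted upward from DMSO.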
# [7] = target: Glucocorticoid receptor (Homo sapiens) (UniProt P04150); test: ATG_GR_TRANS: Attagene TRANS-FACTORIAL HepG2 Assay for human Glucocorticoid Receptor (GR) (AID 2282978); conditions: HepG2 Attagene TRANS GR reporter, mRNA transcription;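 note: activators score as hits since higher reporter transcript over DMSO is fitted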
# Summary of the method: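 Transiently transfected HepG2 cells express chimeric NR-GAL4 proteins acting on GAL4-UAS reporter units. Compounds are applied for 24 h. mRNA induction over DMSO is measured by capillary electrophoresis.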
# [8] = target: Oxysterols receptor LXR-alpha (Homo sapiens) (UniProt Q13133); test: ATG_LXRa_TRANS: Attagene TRANS-FACTORIAL HepG2 Assay for human Liver X Receptor alpha (LXRa) (AID 2282980); conditions: HepG2 Attagene TRANS reporter, LXRa transactivation
# Oxysterols receptor LXR-alpha (Homo sapiens), sequence (Q13133 whole entry, looked up, the tested form may be a part): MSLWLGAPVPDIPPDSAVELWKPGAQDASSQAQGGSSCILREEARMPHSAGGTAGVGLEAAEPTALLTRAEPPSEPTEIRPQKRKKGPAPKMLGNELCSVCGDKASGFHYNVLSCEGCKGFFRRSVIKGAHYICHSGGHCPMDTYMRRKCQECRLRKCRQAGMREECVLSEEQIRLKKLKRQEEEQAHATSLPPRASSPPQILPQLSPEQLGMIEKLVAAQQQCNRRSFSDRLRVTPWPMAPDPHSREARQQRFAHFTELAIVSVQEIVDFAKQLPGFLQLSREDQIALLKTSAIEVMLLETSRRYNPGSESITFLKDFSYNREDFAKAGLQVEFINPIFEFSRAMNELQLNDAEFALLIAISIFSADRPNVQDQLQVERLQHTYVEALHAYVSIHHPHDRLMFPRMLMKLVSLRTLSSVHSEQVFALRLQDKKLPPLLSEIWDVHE
# Summary of the method: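 In this multiplexed TRANS system, compounds act on HepG2 cells carrying GAL4-UAS reporter units and a receptor-GAL4 fusion for 24 h. Induced reporter RNA is amplified, fluorescently labelled and sized by capillary electrophoresis, with DMSO as baseline.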
# [9] = target: Hepatocyte nuclear factor 4-alpha (Homo sapiens) (UniProt P41235); test: ATG_HNF4a_TRANS: Attagene TRANS-FACTORIAL HepG2 Assay for human Hepatocyte Nuclear Factor 4 alpha (HNF4a) (AID 2282982); conditions: HepG2 HNF4a transactivation reporter, mRNA readout
# Hepatocyte nuclear factor 4-alpha (Homo sapiens), sequence (P41235 whole entry, looked up, the tested form may be a part): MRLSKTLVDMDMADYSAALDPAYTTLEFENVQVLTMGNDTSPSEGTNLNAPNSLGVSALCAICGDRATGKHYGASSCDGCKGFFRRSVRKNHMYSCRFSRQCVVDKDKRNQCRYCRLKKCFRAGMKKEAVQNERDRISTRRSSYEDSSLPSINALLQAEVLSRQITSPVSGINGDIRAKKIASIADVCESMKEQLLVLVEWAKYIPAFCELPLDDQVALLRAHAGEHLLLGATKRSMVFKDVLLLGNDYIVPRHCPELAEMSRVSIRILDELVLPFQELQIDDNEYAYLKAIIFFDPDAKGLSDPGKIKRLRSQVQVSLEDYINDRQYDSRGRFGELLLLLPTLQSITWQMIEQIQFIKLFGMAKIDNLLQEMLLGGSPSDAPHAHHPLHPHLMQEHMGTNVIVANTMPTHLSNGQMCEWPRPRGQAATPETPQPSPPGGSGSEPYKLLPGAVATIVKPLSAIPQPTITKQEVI
# Summary of the method: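 Readout is fluorescent reporter-transcript fragments resolved by capillary electrophoresis after RT-PCR from HepG2 cells dosed for 24 h. Cells carried transfected GAL4-UAS reporter constructs measuring exogenous NR-GAL4 chimera activity; DMSO served as baseline.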
# [10] = ATG_M_06_TRANS: Attagene TRANS-FACTORIAL HepG2 Assay for M06 Transcription Factor (Internal Marker) (AID 2282983); conditions: HepG2 Attagene TRANS M06 internal marker reporter;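 note: reporter transcript level by RT-PCR then capillary electrophoresis fluorescence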
# Summary of the method: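 Internal-marker background readout from a multiplexed TRANS reporter system in HepG2; 24 h dosing; mRNA induction quantified by RT-PCR plus capillary electrophoresis fluorescence; DMSO as negative control and baseline.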
# [11] = ATG_M_32_TRANS: Attagene TRANS-FACTORIAL HepG2 Assay for M32 Transcription Factor (Internal Marker) (AID 2282984); conditions: HepG2 Attagene TRANS M32 internal marker reporter;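 note: transcript level of a background control reporter unit measured by RT-PCR and capillary electrophoresis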
# Summary of the method: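 Measures reporter mRNA induction in human HepG2 liver cells after 24 h chemical treatment. Transcripts from transiently transfected GAL4-UAS reporter units are amplified, fluorescently labelled and sized by capillary electrophoresis; gain of signal relative to DMSO.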
# [12] = target: Nuclear receptor subfamily 4 group A member 2 (Homo sapiens) (UniProt P43354); test: ATG_NURR1_TRANS: Attagene TRANS-FACTORIAL HepG2 Assay for human Nuclear Receptor Related Protein 1 (NURR1) (AID 2282985); conditions: HepG2 Attagene TRANS reporter, mRNA readout
# Nuclear receptor subfamily 4 group A member 2 (Homo sapiens), sequence (P43354 whole entry, looked up, the tested form may be a part): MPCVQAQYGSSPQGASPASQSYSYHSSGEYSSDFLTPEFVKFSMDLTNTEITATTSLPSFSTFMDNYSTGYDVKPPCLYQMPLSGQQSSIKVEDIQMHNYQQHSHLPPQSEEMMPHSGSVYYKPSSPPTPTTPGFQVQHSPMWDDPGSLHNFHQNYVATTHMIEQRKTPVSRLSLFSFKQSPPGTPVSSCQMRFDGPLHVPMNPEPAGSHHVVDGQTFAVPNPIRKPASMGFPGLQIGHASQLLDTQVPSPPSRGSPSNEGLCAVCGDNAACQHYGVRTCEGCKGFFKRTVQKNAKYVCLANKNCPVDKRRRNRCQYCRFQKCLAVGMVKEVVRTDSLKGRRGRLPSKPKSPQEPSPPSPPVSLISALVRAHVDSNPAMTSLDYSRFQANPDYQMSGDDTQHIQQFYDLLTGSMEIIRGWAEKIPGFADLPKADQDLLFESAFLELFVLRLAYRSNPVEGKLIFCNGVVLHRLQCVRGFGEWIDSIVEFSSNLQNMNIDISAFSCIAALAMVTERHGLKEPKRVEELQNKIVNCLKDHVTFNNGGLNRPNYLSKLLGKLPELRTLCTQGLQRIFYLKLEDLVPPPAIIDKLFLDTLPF
# Summary of the method: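 Transient transfection of HepG2, human liver cells, with multiple GAL4-UAS reporter transcription units. Cells dosed 24 h, RNA isolated, reverse-transcribed, PCR-amplified, FAM-labelled, HpaI-digested, sized by capillary electrophoresis. DMSO served as negative control.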
# [13] = target: Transcriptional activator Myb (Homo sapiens) (UniProt P10242); test: ATG_Myb_CIS: Attagene CIS-FACTORIAL HepG2 Assay for human Myeloblastosis (Myb) Proto-Oncogene Transcription Factor (AID 2282986; active = hit-call score of the fitted dose curve at least 0.9, where 1 is the maximum; inactive = score below 0.9); conditions: HepG2 Attagene CIS-FACTORIAL Myb reporter transcription; actives raise or lower the signal
# Transcriptional activator Myb (Homo sapiens), sequence (P10242 whole entry, looked up): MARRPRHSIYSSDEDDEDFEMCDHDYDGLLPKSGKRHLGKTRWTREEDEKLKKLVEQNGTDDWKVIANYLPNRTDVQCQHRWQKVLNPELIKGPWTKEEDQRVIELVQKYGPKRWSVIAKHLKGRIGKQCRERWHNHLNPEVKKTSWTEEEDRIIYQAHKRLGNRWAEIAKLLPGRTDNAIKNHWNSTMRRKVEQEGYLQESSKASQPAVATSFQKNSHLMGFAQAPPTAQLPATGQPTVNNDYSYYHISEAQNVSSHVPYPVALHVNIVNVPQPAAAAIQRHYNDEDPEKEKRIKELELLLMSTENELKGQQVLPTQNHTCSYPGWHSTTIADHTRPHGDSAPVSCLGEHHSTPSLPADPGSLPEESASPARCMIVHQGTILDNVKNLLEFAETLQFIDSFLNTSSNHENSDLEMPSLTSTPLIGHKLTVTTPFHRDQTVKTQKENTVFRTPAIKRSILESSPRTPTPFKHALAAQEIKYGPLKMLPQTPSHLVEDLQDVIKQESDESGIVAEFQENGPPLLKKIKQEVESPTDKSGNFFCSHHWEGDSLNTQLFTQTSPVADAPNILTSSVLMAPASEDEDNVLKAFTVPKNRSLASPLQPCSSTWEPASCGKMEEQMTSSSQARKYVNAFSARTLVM
# Summary of the method: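 Using HepG2 liver cells bearing transiently transfected cis-promoter reporter constructs, the assay measures induction or loss of reporter mRNA after 24 hours of dosing. Detection used fluorescently labeled RT-PCR products separated by capillary electrophoresis.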
# [14] = target: Nuclear respiratory factor 1 (Homo sapiens) (UniProt Q16656); test: ATG_NRF1_CIS: Attagene CIS-FACTORIAL HepG2 Assay for human Nuclear Respiratory Factor 1 (NRF1) Orphan Gene (AID 2282987; active = hit-call score of the fitted dose curve at least 0.9, where 1 is the maximum; inactive = score below 0.9); conditions: HepG2 NRF1 cis-element reporter, Attagene multiplex; actives raise or lower the signal
# Nuclear respiratory factor 1 (Homo sapiens), sequence (Q16656 whole entry, looked up): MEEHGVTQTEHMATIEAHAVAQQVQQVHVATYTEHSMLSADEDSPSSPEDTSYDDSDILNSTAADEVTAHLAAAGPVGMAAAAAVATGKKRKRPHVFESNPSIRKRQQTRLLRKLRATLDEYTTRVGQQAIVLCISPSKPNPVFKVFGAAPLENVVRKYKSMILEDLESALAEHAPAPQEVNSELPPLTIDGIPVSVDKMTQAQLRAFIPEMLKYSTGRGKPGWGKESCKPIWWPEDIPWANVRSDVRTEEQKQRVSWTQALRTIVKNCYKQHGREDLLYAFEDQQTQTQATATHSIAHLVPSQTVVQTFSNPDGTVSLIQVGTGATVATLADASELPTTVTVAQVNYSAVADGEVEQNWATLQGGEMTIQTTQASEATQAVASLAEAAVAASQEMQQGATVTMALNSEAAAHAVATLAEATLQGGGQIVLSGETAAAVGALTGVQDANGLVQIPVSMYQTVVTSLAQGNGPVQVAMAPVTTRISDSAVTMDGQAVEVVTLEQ
# Summary of the method: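 Reporter mRNA induction or loss in HepG2 cells after 24 h dosing; cis-regulated reporter constructs report endogenous transcription-factor activity. Quantified by RT-PCR/capillary electrophoresis fluorescence, DMSO-referenced.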
# [15] = target: Bile acid receptor (Homo sapiens) (UniProt Q96RI1); test: ATG_FXR_TRANS: Attagene TRANS-FACTORIAL HepG2 Assay for Farnesoid X Receptor (FXR) (AID 2282979); conditions: HepG2 Attagene TRANS FXR-GAL4 reporter transcription;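 note: hits raise reporter mRNA above DMSO so AC50 marks FXR activation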
# Bile acid receptor (Homo sapiens), sequence (Q96RI1 whole entry, looked up, the tested form may be a part): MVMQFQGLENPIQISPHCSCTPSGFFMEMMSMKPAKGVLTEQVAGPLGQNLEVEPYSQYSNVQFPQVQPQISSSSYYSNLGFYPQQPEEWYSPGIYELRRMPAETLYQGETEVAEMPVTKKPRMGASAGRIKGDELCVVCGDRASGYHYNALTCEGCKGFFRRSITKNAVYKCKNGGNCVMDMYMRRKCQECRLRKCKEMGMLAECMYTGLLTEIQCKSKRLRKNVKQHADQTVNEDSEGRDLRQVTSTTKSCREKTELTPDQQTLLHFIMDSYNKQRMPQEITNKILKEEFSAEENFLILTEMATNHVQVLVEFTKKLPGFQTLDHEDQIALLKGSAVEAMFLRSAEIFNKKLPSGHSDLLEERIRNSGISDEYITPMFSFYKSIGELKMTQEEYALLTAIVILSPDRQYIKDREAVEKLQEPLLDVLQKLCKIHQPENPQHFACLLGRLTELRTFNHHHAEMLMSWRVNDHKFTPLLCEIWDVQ
# Summary of the method: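 After 24 h chemical treatment of transfected HepG2 cells, GAL4-UAS reporter transcripts driven by an exogenous FXR-GAL4 fusion were measured by RT-PCR and capillary electrophoresis. Increases over DMSO were fitted.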
# [16] = target: Oxysterols receptor LXR-beta (Homo sapiens) (UniProt P55055); test: ATG_LXRb_TRANS: Attagene TRANS-FACTORIAL HepG2 Assay for human Liver X Receptor beta (LXRb) (AID 2282981); conditions: HepG2 Attagene TRANS GAL4-LXRb reporter, mRNA
# Oxysterols receptor LXR-beta (Homo sapiens), sequence (P55055 whole entry, looked up, the tested form may be a part): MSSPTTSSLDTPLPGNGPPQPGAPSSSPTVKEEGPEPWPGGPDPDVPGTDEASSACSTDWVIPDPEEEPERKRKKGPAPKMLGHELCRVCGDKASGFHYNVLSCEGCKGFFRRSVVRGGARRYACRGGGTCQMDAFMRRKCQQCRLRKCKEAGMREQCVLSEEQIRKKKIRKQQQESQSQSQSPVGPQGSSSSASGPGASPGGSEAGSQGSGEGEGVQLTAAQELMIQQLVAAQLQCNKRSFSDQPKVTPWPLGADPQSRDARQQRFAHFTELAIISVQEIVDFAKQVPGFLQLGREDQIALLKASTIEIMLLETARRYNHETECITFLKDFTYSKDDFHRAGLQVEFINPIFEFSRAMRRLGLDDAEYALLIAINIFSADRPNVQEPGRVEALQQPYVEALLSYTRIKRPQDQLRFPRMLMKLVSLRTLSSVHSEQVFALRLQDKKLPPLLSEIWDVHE
# Summary of the method: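 Transient transfection HepG2 (multiplexed RTUs, GAL4-UAS); NR-Gal4 chimera; 24 h exposure; RNA → RT-PCR → 6-FAM primer extension → HpaI → CE; increase vs DMSO.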
# [17] = target: Steroid hormone receptor ERR1 (Homo sapiens) (UniProt P11474); test: ATG_ERRa_TRANS: Attagene TRANS-FACTORIAL HepG2 Assay for human Estrogen-Related Receptor alpha (ERRa) (AID 2282971); conditions: HepG2 Attagene TRANS reporter, ERRa transactivation
# Summary of the method: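 Signal gain relative to DMSO for an ERRa-Gal4 chimeric receptor, read as reporter mRNA by RT-PCR/capillary electrophoresis. Human HepG2 liver cells, transient multiplex reporter transfection, 24 h chemical exposure.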
# [18] = target: Estrogen receptor (Homo sapiens) (UniProt P03372); test: ATG_ERa_TRANS: Attagene TRANS-FACTORIAL HepG2 Assay for human Estrogen Receptor alpha (ERa) (AID 2282970); conditions: HepG2 Attagene TRANS ERa GAL4 reporter, mRNA
# Estrogen receptor (Homo sapiens), sequence (P03372 whole entry, looked up, the tested form may be a part): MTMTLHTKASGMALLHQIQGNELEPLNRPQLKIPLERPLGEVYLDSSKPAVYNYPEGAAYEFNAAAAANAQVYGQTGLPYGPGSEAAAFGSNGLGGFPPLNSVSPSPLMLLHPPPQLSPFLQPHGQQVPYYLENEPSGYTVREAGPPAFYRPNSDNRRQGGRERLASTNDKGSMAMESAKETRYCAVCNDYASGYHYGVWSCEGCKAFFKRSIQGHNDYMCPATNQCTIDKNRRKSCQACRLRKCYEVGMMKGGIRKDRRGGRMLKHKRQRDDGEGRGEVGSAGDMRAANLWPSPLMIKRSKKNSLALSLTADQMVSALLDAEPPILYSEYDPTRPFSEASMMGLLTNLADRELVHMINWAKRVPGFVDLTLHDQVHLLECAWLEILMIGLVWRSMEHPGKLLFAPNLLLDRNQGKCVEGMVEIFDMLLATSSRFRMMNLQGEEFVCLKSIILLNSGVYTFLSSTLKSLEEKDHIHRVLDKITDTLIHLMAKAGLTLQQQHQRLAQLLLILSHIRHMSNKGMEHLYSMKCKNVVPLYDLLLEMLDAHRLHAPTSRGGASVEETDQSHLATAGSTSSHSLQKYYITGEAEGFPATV
# Summary of the method: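 Multiplexed cell-based reporter format in HepG2: chimeric ERa-Gal4 protein drives GAL4-UAS reporter transcription. Fluorescent reporter mRNA quantified by capillary electrophoresis 24 hours after dosing; endpoint fitted as signal gain against DMSO.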
# [19] = target: Estrogen-related receptor gamma (Homo sapiens) (UniProt P62508); test: ATG_ERRg_TRANS: Attagene TRANS-FACTORIAL HepG2 Assay for human Estrogen-Related Receptor gamma (ERRg) (AID 2282977); conditions: HepG2 Attagene TRANS reporter, ERRg transactivation;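 note: hits increase reporter signal over DMSO so potencies reflect activators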
# Estrogen-related receptor gamma (Homo sapiens), sequence (P62508 whole entry, looked up, the tested form may be a part): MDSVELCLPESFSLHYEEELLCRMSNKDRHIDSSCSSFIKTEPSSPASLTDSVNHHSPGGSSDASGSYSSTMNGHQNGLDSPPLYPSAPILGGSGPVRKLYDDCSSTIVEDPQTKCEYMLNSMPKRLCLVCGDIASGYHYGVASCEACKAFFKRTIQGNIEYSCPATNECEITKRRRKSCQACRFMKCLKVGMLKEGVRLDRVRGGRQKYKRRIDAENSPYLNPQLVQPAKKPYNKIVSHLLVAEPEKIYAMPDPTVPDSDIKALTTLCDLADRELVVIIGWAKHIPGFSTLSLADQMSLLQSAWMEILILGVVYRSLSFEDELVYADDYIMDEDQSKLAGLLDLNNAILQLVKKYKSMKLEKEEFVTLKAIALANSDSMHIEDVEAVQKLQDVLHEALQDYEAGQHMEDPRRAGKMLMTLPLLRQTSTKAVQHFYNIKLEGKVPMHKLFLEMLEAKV
# Summary of the method: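 Transfect HepG2 with multiple GAL4-UAS reporter transcription units; dose chemicals 24 h; isolate RNA, reverse-transcribe with oligo(dT), PCR-amplify, label with 6-FAM, digest with HpaI; size fragments by capillary electrophoresis. DMSO serves as negative control.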
smiles,measurement,setting,value
CC(O)CC(C)(C)O (configuration not stated),outcome,[1],inactive
same,outcome,[2],inactive
same,outcome,[3],inactive
same,AC50,[4],0.0122 µM (active)
same,outcome,[4],inactive
same,outcome,[5],inactive
same,outcome,[6],inactive
same,outcome,[7],inactive
same,outcome,[8],inactive
same,outcome,[9],inactive
same,outcome,[10],inactive
same,outcome,[11],inactive
same,outcome,[12],inactive
same,outcome,[13],inactive
same,outcome,[14],inactive
CCCCCCCCCCCC[N+](C)(C)C,outcome,[1],inactive
same,outcome,[2],inactive
same,outcome,[3],inactive
same,AC50,[4],33.4 µM (active)
same,outcome,[4],inactive
same,outcome,[5],inactive
same,outcome,[7],inactive
same,outcome,[15],inactive
same,outcome,[8],inactive
same,outcome,[16],inactive
same,outcome,[9],inactive
same,outcome,[10],inactive
same,outcome,[11],inactive
same,outcome,[12],inactive
same,outcome,[13],inactive
same,outcome,[14],inactive
Cc1ncc(CO)c(CO)c1O,outcome,[1],inactive
same,outcome,[2],inactive
same,outcome,[3],inactive
same,outcome,[4],inactive
same,outcome,[5],inactive
same,outcome,[6],inactive
same,outcome,[15],inactive
same,outcome,[8],inactive
same,outcome,[16],inactive
same,outcome,[10],inactive
same,outcome,[12],inactive
same,outcome,[13],inactive
Cc1ccc2oc(CN(Cc3ccccc3)C(=O)Nc3c(F)cc(F)cc3F)c(-c3ccc(Cl)cc3)c2c1,outcome,[1],inactive
same,outcome,[2],inactive
same,outcome,[3],inactive
same,outcome,[17],inactive
same,outcome,[4],inactive
same,outcome,[5],inactive
same,outcome,[7],inactive
same,outcome,[8],inactive
same,outcome,[16],inactive
same,outcome,[9],inactive
same,outcome,[10],inactive
same,outcome,[11],inactive
same,outcome,[12],inactive
same,outcome,[13],inactive
CN(C)C(=O)C1(N2CCCCC2)CCN(CC[C@@]2(c3ccc(Cl)c(Cl)c3)CN(C(=O)c3ccccc3)CCO2)CC1,outcome,[1],inactive
same,outcome,[2],inactive
same,outcome,[3],inactive
same,outcome,[18],inactive
same,outcome,[4],inactive
same,outcome,[19],inactive
same,outcome,[7],inactive
same,outcome,[15],inactive
same,outcome,[8],inactive
same,outcome,[10],inactive
same,outcome,[12],inactive
same,outcome,[13],inactive
same,outcome,[14],inactive
CCOC(=O)O[C@H](C)OC(=O)c1ccc2c(c1)cc(C(=O)NC1CCN(C(C)C)CC1)n2Cc1cc(-c2ccc(Cl)s2)on1,outcome,[1],inactive
same,outcome,[2],inactive
same,outcome,[3],inactive
same,outcome,[18],inactive
same,outcome,[4],inactive
same,outcome,[6],inactive
same,outcome,[7],inactive
same,outcome,[15],inactive
same,outcome,[10],inactive
same,outcome,[13],inactive
same,outcome,[14],inactive
Clc1ccccc1C(c1ccccc1)(c1ccccc1)n1ccnc1,outcome,[1],inactive
same,outcome,[2],inactive
same,AC50,[3],4.84 µM (active)
same,outcome,[18],inactive
same,AC50,[4],11.1 µM (active)
same,outcome,[6],inactive
same,outcome,[19],inactive
same,outcome,[7],inactive
same,outcome,[15],inactive
same,outcome,[10],inactive
same,outcome,[12],inactive
same,outcome,[13],inactive
CN1C(=O)CC[C@H]1c1cccnc1,outcome,[1],inactive
same,outcome,[2],inactive
same,outcome,[4],inactive
same,outcome,[6],inactive
same,outcome,[8],inactive
same,outcome,[16],inactive
same,outcome,[9],inactive
same,outcome,[10],inactive
same,outcome,[11],inactive
same,outcome,[12],inactive
same,outcome,[13],inactive
same,outcome,[14],inactive
O=C(O)c1ccccc1-n1cc(C(=O)O)c(=O)c2cc(Nc3c(F)cc(F)cc3Cl)c(Cl)cc21,outcome,[1],inactive
same,outcome,[2],inactive
same,outcome,[3],inactive
same,outcome,[18],inactive
same,outcome,[4],inactive
same,outcome,[7],inactive
same,outcome,[15],inactive
same,outcome,[8],inactive
same,outcome,[10],inactive
same,outcome,[11],inactive
same,outcome,[13],inactive
same,outcome,[14],inactive
